# Compound activity deposited in PubChem BioAssay by National Center for Advancing Translational Sciences (NCATS).
# Many of the other results were omitted from the sample, so hits are more common in it than they were.
# RE007 growth inh = qHTS Assay for Inhibitors of the HIV-1 protein Vpr | S. pombe RE007 Vpr strain, BacTiter-Glo ATP luminescence, 24 h | Potency, µM (titrated, usually from 92.2 µM), for inactives: at the highest dose activity change, negative = less growth, usual class: inhibitors | 0.21% of 360,000 active | AID 651644, 2012; active = well fitted falling curve with a large enough effect; inconclusive = small, poorly fitted or top-dose-only effect; inactive = no such curve, though single readings can be large or run the other way; also: potency is read from the fitted curve at half-maximal effect; % is scaled to controls: 0 for no effect and ±100 for the full control effect; nearly all actives have a fitted effect of over 50% in size
#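 Fission yeast RE007 carrying one integrated HIV-1 vpr copy, seeded at OD 0.01 in PMG+AL medium with 23 nL pinned compound. Grown 24 h at 30 degrees; viability read by BacTiter-Glo luminescence after 5 min.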
# LmPK inh = qHTS Assay for Inhibitors of Leishmania Mexicana Pyruvate Kinase (LmPK); purified LmPK, Kinase-Glo ATP luminescence, 1 h; Q27686; 0.37% of 290,000 active; Potency, µM (doses to about 57.5 µM), without a hit: top-dose activity change, negative = inhibition, usual class: inhibitors; also: potency is read from the fitted curve at half-maximal effect; % is scaled to controls: 0 for no effect and ±100 for the full control effect
#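 ATP generated from ADP (0.1 mM) and PEP (0.5 mM) by 0.1 nM LmPK over 1 h at room temperature (pH 7.2 imidazole buffer) was detected by coupled luciferase luminescence. Values were normalized to uninhibited and no-enzyme wells.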
# Cycloheximide cs = Cycloheximide Counterscreen for Small Molecule Inhibitors of Shiga Toxin; cell reporter, cycloheximide protein synthesis inhibition counterscreen; max response, %; 12% of 300,000 active; AID 2314, 2010; in the data active = max response mostly above about 13%, no sharp cut-off; inactive = mostly below about 14%; also: read at 38.3 µM for the half of the compounds with a filed dose; 0% is about no effect
# Shiga inhibitor = A qHTS for Small Molecule Inhibitors of Shiga Toxin; Vero cells, Shiga toxin protein synthesis inhibition reporter; inhibition, % at 38.7 µM; 9.2% of 290,000 active; in the data active = inhibition mostly above about 28%, no sharp cut-off; inactive = mostly below about 43%; also: 0% is about no effect
# FBPA Giardia inh = qHTS Assay for Inhibitors of Fructose-1,6-bisphosphate Aldolase from Giardia Lamblia; A8B2U2; purified Giardia FBPA; Potency, µM (top dose mostly 59.6 µM), for the others: top-dose activity, negative = inhibition, usual class: inhibitors; 0.71% of 290,000 active; AID 2451, 2010; also: potency is read from the fitted curve at half-maximal effect; % is scaled to controls: 0 for no effect and ±100 for the full control effect; nearly all actives have a fitted effect of over 55% in size
# Target sequence (A8B2U2 whole entry, looked up): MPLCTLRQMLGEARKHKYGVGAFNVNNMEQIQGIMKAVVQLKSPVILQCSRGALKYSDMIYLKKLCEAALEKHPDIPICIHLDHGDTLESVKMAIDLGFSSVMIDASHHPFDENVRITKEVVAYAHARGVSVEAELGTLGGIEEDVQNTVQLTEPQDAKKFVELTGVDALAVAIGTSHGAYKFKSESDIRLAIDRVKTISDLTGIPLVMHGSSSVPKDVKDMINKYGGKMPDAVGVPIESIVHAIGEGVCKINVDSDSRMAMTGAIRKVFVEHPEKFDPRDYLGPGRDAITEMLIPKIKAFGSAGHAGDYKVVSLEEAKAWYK
#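 Giardia FBPA (40 nM reagent) was preincubated 10 min at RT with compound (up to 57.5 uM final), then substrate plus GAPDH/TPI/NAD/arsenate coupling system with diaphorase/resazurin was added; resorufin fluorescence (525/598 nm) was read after 20 min.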
# TbPYK inhibitor = qHTS of Trypanosoma Brucei Inhibitors | pyruvate kinase (Trypanosoma brucei), Q57TT1 | TbPYK enzyme, Kinase-Glo Plus ATP luminescence, 45 min | Potency, µM (series often up to 76.8 µM), without a hit: at the highest dose activity, negative = inhibition, most hits filed as inhibitors | 0.12% of 410,000 active | AID 624173, 2012; also: potency is read from the fitted curve at half-maximal effect; % is scaled to controls: 0 for no effect and ±100 for the full control effect; nearly all actives have a fitted effect of over 50% in size
#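 Readout: single end-point luminescence (Kinase-Glo Plus, 10 min). Reaction conditions were TbPYK/substrate plus 130 uM ADP, 45 min at RT, pH 7.2 TEA buffer. No-enzyme wells served as controls, and data were normalized before concentration-response fitting.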
# The depositor's hits bear a star; ? = inconclusive; nt = not tested or not shown; [ ] = dose if it differs, or a comment. Unless noted, calls follow the shape of the dose curve; as a rule, active = well fitted curve in the direction sought with a large enough effect; inconclusive = small, poorly fitted or top-dose-only effect, or another doubt; inactive = no such curve, though single readings can be large; an effect the other way counts as inactive or inconclusive.
SMILES,RE007 growth inh,LmPK inh,Cycloheximide cs,Shiga inhibitor,FBPA Giardia inh,TbPYK inhibitor
Cc1nnc(Sc2cc(C(=O)NCc3ccco3)c3ccccc3n2)s1,-8%,2%,35*,60,-1%,2%
COc1ccc(CCNC(=O)CN2C(=O)COc3ccc(C)cc32)cc1OC,nt,nt,nt,nt,nt,1%
CC(C)COc1ccc(C(=O)NCC2OCCc3ccccc32)cc1 (configuration not stated),nt,nt,nt,nt,nt,0%
OC1OC[C@@H](O)[C@H](O)[C@@H]1O (some centres not stated),nt,nt,nt,nt,nt,3%
CO/N=C(\Cn1ncc(N2CCCC2)c(Cl)c1=O)c1ccc(Cl)cc1,4%,1%,-1,-18,0%,-5%
COc1ccc(N2C(=O)NC(=O)C2=O)cc1,0%,0%,40*,4,?,-4%
Cc1ccc(C2=NN3C(C2)c2ccccc2OC32C(=O)Nc3ccccc32)cc1 (configuration not stated),-29%,-1%,42*,78*,-13%,-27%
COc1cc(C)ccc1OCc1cc(C(=O)N2CCN(C)C[C@@H]2c2ccccc2)no1,-11%,1%,42*,67*,nt,8%
N#C/C(=C(/O)CN1CCCCC1)c1nc(-c2ccc(Cl)cc2)cs1,-8%,-3%,18*,50*,-9%,-5%
COc1ccccc1CNC(=O)CCCn1nc(C)c2sc3ccccc3c2c1=O,nt,nt,nt,nt,nt,5%
O=C(O)c1cccc(N/N=C/c2cccnc2)c1,8%,0%,40*,63*,-12%,-1%
CCOC(=O)c1cccnc1SCC(=O)NC(C)CC (configuration not stated),16%,2%,-5,-1,9%,2%
O=C(NCCCN1CCN(c2ccc(F)cc2)CC1)c1ccc2nc(Cc3ccccc3)oc2c1,nt,nt,nt,nt,nt,-2%
Cc1ccc(C(=O)CSc2nnc(C)s2)cc1,-8%,-7%,53*,66*,1%,0%
CCN(CC)CCCN(c1ccccc1)C1Cc2ccccc2C1,nt,nt,nt,nt,nt,-4%
Cc1oc2ncn(C)c(=O)c2c1C(=O)N1CCN(c2ccc(Cl)cc2)CC1,nt,nt,nt,nt,nt,-4%
Cc1csc(=Nc2ccccc2)n1C,3%,-2%,22*,38,-1%,-12%
O=C(c1ccc(Cl)cc1)N1CCn2c1nc1ccccc12,-2%,-2%,-4,4,0%,-21%
O=C1Nc2ccccc2/C1=C/c1cnc(-c2ccccc2)[nH]1,-9%,2%,59*,53*,1%,-11%
CCOC(=O)C1CCN(c2nc3c(S(=O)(=O)c4ccc(Br)cc4)nnn3c3ccsc23)CC1,nt,nt,nt,nt,nt,-1%
O=C(Nc1nnc(COc2ccc(F)cc2)s1)c1ccco1,-29%,-2%,5,12,7%,-9%
CC(C)c1nn2c(=O)cc(COC(=O)CNC(=O)c3ccccc3Cl)nc2s1,nt,nt,nt,nt,nt,-5%
Cc1c(C(=O)OCCN2CCCCC2)oc2ccccc12,1%,-3%,14*,21,-8%,6%
COc1ccccc1-c1ccc(=O)n(CC(=O)NCc2cccs2)n1,9%,9%,26,40*,0%,-4%
COc1cc(/C=N/NC(=O)c2ccncc2)ccc1OC(=O)c1ccco1,-9%,-4%,12,-12,nt,-1%
O=C(Nc1ccc(Cl)cc1)N(C1=NCCC1)c1ccc(OC(F)F)cc1,-3%,2%,41*,75*,-2%,-3%
CCOC(=O)[C@@](C)(N)Cc1ccc(O)c(O)c1,nt,nt,nt,nt,nt,3%
O=c1c2ccccc2cnn1-c1ccc(Cl)cc1,-4%,-16%,36*,93*,-10%,8%
